The text below walks through data of PubChem BioAssay (EPA / NIEHS).

The source made the active and inactive calls. How the source made its calls: active means hit-call score of the fitted dose curve at least 0.9, where 1 is the maximum; inactive means score below 0.9.

Conditions in all cases: mRNA level, 48 h; actives raise or lower the signal
Read-out in test [1]: Bcl-2 (BID) gene, BID (gene 637)
In words: LTEA_HepaRG_BID: Life Technologies and Expression Analysis (LTEA) Assay for Bcl-2 (BID) gene using HepaRG (AID 2283476). The method in brief: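 Gene expression by qRT-PCR in HepaRG cells after 48 h exposure, duplicate wells, eight half-log concentrations topping at 100 uM in 0.5% DMSO. Normalized to ACTB, GAPDH, POLR2A; bidirectional fitting relative to DMSO.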

Read-out in the next test: Caspase-3 (Homo sapiens) (UniProt P42574)
In words: LTEA_HepaRG_CASP3: Life Technologies and Expression Analysis (LTEA) Assay for cysteine-aspartic acid protease (CASP3) using HepaRG (AID 2283477). The method in brief:
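In HepaRG liver cells dosed for 48 h at up to 100 uM (eight-point, duplicate), CASP3 expression changes are scored by qRT-PCR. Activity is fitted in both directions with 0.5% DMSO as baseline.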

Read-out in test [2]: Cytochrome P450 (CYP24A1), CYP24A1 (gene 1591)
As to the kind of experiment: LTEA_HepaRG_CYP24A1: Life Technologies and Expression Analysis (LTEA) Assay for Cytochrome P450 (CYP24A1) using HepaRG (AID 2283478). The method in brief: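 Human liver HepaRG cultures receive each chemical for 48 h across an eight-point half-log series topping at 100 uM in 0.5% DMSO. Induction or suppression of CYP24A1 mRNA is scored relative to vehicle after housekeeping-gene normalization.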

Read-out in test [3]: Cytochrome P450 (CYP1A2), CYP1A2 (gene 1544)
In words: LTEA_HepaRG_CYP1A2: Life Technologies and Expression Analysis (LTEA) Assay for Cytochrome P450 (CYP1A2) using HepaRG (AID 2283479). The procedure, abridged:
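Assesses CYP1A2 mRNA in human HepaRG liver cells after 48 h chemical exposure at up to 100 uM. Values come from qRT-PCR with bidirectional curve fitting relative to DMSO.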

Read-out in test [4]: cysteine-aspartic acid protease (CASP8), CASP8 (gene 841)
In words: LTEA_HepaRG_CASP8: Life Technologies and Expression Analysis (LTEA) Assay for cysteine-aspartic acid protease (CASP8) using HepaRG (AID 2283480). The method in brief: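 Differentiated HepaRG cells in serum-free induction medium, 48 h exposure, eight-point half-log series from 100 uM in 0.5% DMSO, duplicates. CASP8 mRNA by qRT-PCR, normalized to ACTB, GAPDH, POLR2A; bidirectional fit versus DMSO.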

Read-out in test [5]: Cytochrome P450 (CYP2B6), CYP2B6 (gene 1555)
In words: LTEA_HepaRG_CYP2B6: Life Technologies and Expression Analysis (LTEA) Assay for Cytochrome P450 (CYP2B6) using HepaRG (AID 2283481). The procedure, abridged: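 Using 48 h treatment of HepaRG cells in serum-free induction medium, concentrations spanned half-log steps from 100 uM in 0.5% DMSO vehicle. CYP2B6 mRNA induction or loss is scored by qRT-PCR against DMSO.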

Read-out in test [6]: Cytochrome P450 2C19 (Homo sapiens) (UniProt P33261)
As to the kind of experiment: LTEA_HepaRG_CYP2C19: Life Technologies and Expression Analysis (LTEA) Assay for CYP2C19 using HepaRG (AID 2283482). The procedure, abridged:
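Human HepaRG liver cells received test chemicals for 48 h (highest 100 uM, half-log dilutions in 0.5% DMSO). CYP2C19 mRNA induction or loss is read by multiplexed qRT-PCR and fitted in both directions versus vehicle.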

Read-out in another test: CYP2C8 (gene 1558)
In words: LTEA_HepaRG_CYP2C8: Life Technologies and Expression Analysis (LTEA) Assay for CYP2C8 using HepaRG (AID 2283483). The procedure, abridged:
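Differentiated HepaRG cells in serum-free induction medium exposed 48 h in duplicate to 8 half-log concentrations from 100 uM in 0.5% DMSO. CYP2C8 mRNA by qRT-PCR normalized to ACTB, GAPDH, POLR2A; bidirectional fit versus DMSO.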

Read-out in the next test: CYP2E1 (gene 1571)
As to the kind of experiment: LTEA_HepaRG_CYP2E1: Life Technologies and Expression Analysis (LTEA) Assay for CYP2E1 using HepaRG (AID 2283485). The method in brief:
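HepaRG cells, plated 48 h, then exposed 48 h in serum-free induction medium to eight half-log concentrations from 100 uM in 0.5% DMSO, duplicate. CYP2E1 mRNA by qRT-PCR, normalized to ACTB/GAPDH/POLR2A; bidirectional fit versus DMSO.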

Read-out in a further test: CYP4A11 (gene 1579)
As to the kind of experiment: LTEA_HepaRG_CYP4A11: Life Technologies and Expression Analysis (LTEA) Assay for CYP4A11 using HepaRG (AID 2283486). The method in brief: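 Readout is CYP4A11 mRNA induction or suppression (qRT-PCR, ACTB/GAPDH/POLR2A normalization) in human HepaRG cells after 48 h chemical treatment, concentrations to 100 uM in 0.5% DMSO, fitted bidirectionally against vehicle.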

Read-out in test [7]: Cytochrome P450 3A4 (Homo sapiens) (UniProt P08684)
As to the kind of experiment: LTEA_HepaRG_CYP3A4: Life Technologies and Expression Analysis (LTEA) Assay for CYP3A4 using HepaRG (AID 2283487). The procedure, abridged: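 HepaRG, 48 h exposure, 8-pt CRC from 100 uM (half-log), 0.5% DMSO, duplicates; serum-free induction medium. Readout: CYP3A4 mRNA, qRT-PCR, ACTB/GAPDH/POLR2A normalization. Bidirectional fit vs DMSO.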

Read-out in test [8]: DNA damage-inducible transcript 3 (DDIT3), DDIT3 (gene 1649)
As to the kind of experiment: LTEA_HepaRG_DDIT3: Life Technologies and Expression Analysis (LTEA) Assay for DNA damage-inducible transcript 3 (DDIT3) using HepaRG (AID 2283488). The method in brief:
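HepaRG cells, 48 h after plating, exposed 48 h in serum-free induction medium to 8 half-log concentrations up to 100 uM in 0.5% DMSO, in duplicate. DDIT3 mRNA measured by TaqMan qRT-PCR, normalized to ACTB, GAPDH and POLR2A. Fitted bidirectionally against DMSO.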

Read-out in test [9]: Pro-epidermal growth factor (Homo sapiens) (UniProt P01133)
In words: LTEA_HepaRG_EGF: Life Technologies and Expression Analysis (LTEA) Assay for Epidermal growth factor (EGF) using HepaRG (AID 2283489). The procedure, abridged:
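EGF expression changes in human HepaRG cells are scored by bidirectional fitting relative to 0.5% DMSO controls. Chemicals are tested at eight half-log concentrations up to 100 uM for 48 h in serum-free induction medium.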

Read-out in test [10]: Early growth response protein 1 (EGR1) transcription factor, EGR1 (gene 1958)
In words: LTEA_HepaRG_EGR1: Life Technologies and Expression Analysis (LTEA) Assay for Early growth response protein 1 (EGR1) transcription factor using HepaRG (AID 2283490). The procedure, abridged: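 Differentiated HepaRG cells in serum-free induction medium exposed 48 hours, duplicate, to 8 half-log concentrations up to 100 uM in 0.5% DMSO. EGR1 mRNA measured by TaqMan qRT-PCR, normalized to ACTB, GAPDH, POLR2A; bidirectional fit versus DMSO.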

Read-out in test [11]: Ezrin (EZR), EZR (gene 7430)
In words: LTEA_HepaRG_EZR: Life Technologies and Expression Analysis (LTEA) Assay for Ezrin (EZR) using HepaRG (AID 2283491). The procedure, abridged:
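Read-out is EZR transcript level by qRT-PCR, normalized to three housekeeping genes and fitted bidirectionally against the DMSO control. Human HepaRG cells received test chemicals for 48 h at eight half-log concentrations up to 100 uM in 0.5% DMSO.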

Read-out in test [12]: Cytochrome P450 3A7 (Homo sapiens) (UniProt P24462)
As to the kind of experiment: LTEA_HepaRG_CYP3A7: Life Technologies and Expression Analysis (LTEA) Assay for CYP3A7 using HepaRG (AID 2283492). The procedure, abridged: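 Cells were thawed, plated, cultured 48 h, then treated for a further 48 h with chemicals (eight-point half-log series from 100 uM, 0.5% DMSO). RNA was isolated and CYP3A7 expression quantified by qRT-PCR normalised to ACTB, GAPDH and POLR2A.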

Read-out in the next test: CYP3A5 (gene 1577)
In words: LTEA_HepaRG_CYP3A5: Life Technologies and Expression Analysis (LTEA) Assay for CYP3A5 using HepaRG (AID 2283493). The method in brief: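 HepaRG cells, plated 48 h then in serum-free induction medium, dosed in duplicate for 48 h with eight half-log concentrations up to 100 uM in 0.5% DMSO. Gene mRNA by Fluidigm TaqMan qRT-PCR, normalized to ACTB, GAPDH, POLR2A.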

Read-out in test [13]: Fatty Acid-Binding Protein 1 (FABP1), FABP1 (gene 2168)
In words: LTEA_HepaRG_FABP1: Life Technologies and Expression Analysis (LTEA) Assay for Fatty Acid-Binding Protein 1 (FABP1) using HepaRG (AID 2283494). The procedure, abridged:
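Differentiated human HepaRG cells exposed 48 h in serum-free induction medium to eight half-log concentrations up to 100 uM (0.5% DMSO), duplicate. FABP1 mRNA by qRT-PCR, normalised to ACTB, GAPDH, POLR2A; bidirectional fitting against DMSO.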

Read-out in test [14]: Cytochrome P450 4A22 (Homo sapiens) (UniProt Q5TCH4)
As to the kind of experiment: LTEA_HepaRG_CYP4A22: Life Technologies and Expression Analysis (LTEA) Assay for Cytochrome P450 4A22 (CYP4A22) using HepaRG (AID 2283495). The method in brief:
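Cryopreserved HepaRG cells, plated and cultured 48 h, then switched to serum-free induction medium and treated 48 h (duplicates, up to 100 uM, half-log steps, 0.5% DMSO). Expression change of CYP4A22 was fitted bidirectionally against vehicle.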

Cytochrome P450 3A4 (Homo sapiens), sequence (P08684 whole entry, looked up): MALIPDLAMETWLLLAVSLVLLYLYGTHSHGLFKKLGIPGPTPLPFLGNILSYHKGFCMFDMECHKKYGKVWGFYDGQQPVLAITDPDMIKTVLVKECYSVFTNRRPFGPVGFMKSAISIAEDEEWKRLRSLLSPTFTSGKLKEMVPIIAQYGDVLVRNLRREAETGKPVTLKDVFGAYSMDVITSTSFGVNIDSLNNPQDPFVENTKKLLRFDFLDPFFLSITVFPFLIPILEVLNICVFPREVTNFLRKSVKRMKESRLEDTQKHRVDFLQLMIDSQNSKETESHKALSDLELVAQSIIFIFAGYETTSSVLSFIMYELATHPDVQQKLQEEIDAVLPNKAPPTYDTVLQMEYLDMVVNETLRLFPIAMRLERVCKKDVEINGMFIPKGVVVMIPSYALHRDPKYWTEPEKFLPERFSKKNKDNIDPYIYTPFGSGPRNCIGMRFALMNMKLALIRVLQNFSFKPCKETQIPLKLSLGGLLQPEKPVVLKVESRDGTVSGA
Cytochrome P450 2C19 (Homo sapiens), sequence (P33261 whole entry, looked up): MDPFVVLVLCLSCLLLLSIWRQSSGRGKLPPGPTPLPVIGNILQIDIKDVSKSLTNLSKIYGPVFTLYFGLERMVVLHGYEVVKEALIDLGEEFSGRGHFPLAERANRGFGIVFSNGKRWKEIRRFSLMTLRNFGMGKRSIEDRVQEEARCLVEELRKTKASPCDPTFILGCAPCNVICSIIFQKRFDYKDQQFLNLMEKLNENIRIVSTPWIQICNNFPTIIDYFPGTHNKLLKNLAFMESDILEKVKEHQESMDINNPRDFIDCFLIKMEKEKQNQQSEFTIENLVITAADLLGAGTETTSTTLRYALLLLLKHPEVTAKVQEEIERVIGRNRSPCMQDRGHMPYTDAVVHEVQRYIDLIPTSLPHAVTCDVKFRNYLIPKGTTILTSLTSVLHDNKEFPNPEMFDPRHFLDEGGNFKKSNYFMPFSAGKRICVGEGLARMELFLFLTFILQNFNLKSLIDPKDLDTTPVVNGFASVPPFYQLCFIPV
Cytochrome P450 3A7 (Homo sapiens), sequence (P24462 whole entry, looked up): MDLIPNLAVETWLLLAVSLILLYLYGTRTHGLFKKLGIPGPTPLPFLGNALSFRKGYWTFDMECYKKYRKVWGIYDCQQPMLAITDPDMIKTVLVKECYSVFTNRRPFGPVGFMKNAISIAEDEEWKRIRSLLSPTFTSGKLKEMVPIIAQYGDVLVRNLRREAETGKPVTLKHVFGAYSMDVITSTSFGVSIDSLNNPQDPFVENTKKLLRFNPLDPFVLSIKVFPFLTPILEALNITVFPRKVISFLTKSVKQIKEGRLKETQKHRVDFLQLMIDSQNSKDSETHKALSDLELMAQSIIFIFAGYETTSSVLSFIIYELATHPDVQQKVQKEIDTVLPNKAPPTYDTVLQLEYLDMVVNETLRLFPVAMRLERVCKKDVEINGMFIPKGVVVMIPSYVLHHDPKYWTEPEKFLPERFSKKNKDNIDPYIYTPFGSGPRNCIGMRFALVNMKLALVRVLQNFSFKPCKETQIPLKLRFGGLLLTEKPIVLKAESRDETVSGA
Caspase-3 (Homo sapiens), sequence (P42574 whole entry, looked up): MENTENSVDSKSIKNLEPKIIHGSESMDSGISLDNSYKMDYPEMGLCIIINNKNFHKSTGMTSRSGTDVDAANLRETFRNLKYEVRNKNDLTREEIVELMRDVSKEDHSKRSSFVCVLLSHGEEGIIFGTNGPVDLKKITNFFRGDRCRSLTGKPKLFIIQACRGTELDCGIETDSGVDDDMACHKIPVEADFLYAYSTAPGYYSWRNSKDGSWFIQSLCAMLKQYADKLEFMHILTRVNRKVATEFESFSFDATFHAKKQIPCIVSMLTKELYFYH

For the compound `CCc1cnc(C2=NC(C)(C(C)C)C(=O)N2)c(C(=O)O)c1` (stereo not given), the compound was classed as inactive (in test [1]; with Caspase-3 (Homo sapiens); in test [2]; in test [3]; in [4]; in [5]). Moreover, the outcome (in test [6]; with CYP2C8 (gene 1558); in the test with CYP2E1 (gene 1571); in the test with CYP4A11 (gene 1579); in test [7]; in test [8]) was inactive. The compound was classed as inactive (in test [9]; in test [10]; in [11]; in test [12]; with CYP3A5 (gene 1577); in [13]). Also, the result in test [14] was inactive.
In the case of `CNC(=O)ON=C(SC)C(=O)N(C)C`, the outcome (in test [1]; in the test with Caspase-3 (Homo sapiens); in [2]; in test [3]; in test [5]; in test [6]) was inactive. Moreover, the outcome (in the test with CYP2E1 (gene 1571); with CYP4A11 (gene 1579); in test [7]; in test [8]; in test [9]; in [10]) was inactive. The result (in [11]; in test [12]; with CYP3A5 (gene 1577); in test [13]; in test [14]) was inactive. Also, the AC50 (commonly the concentration at which the activity in the assay is half-maximal) in test [4] is 0.369 µM (active); with CYP2C8 (gene 1558) it was 0.0994 µM (active).
Turning to `COP(=O)(OC)C(O)C(Cl)(Cl)Cl` (stereo not given), the AC50 in [1] is 0.155 µM (active). Besides, the call (in the test with Caspase-3 (Homo sapiens); in test [4]; in test [8]; in test [9]; in test [10]; in [11]) was inactive. For the same compound, in [13], the compound was classed as inactive.
`O=C(O)c1cc(Oc2ccc(C(F)(F)F)cc2Cl)ccc1[N+](=O)[O-]`: the call (in test [1]; with Caspase-3 (Homo sapiens); in [2]; in test [3]; in test [4]; in test [6]) was inactive. In addition, the result (with CYP2E1 (gene 1571); in test [8]; in test [9]; in test [10]; in test [11]; in test [14]) was inactive. For the same compound, the AC50 in test [5] was 50 µM (active); with CYP2C8 (gene 1558) it was 8.77 µM (active); with CYP4A11 (gene 1579), 50 µM (active); in [12], 50 µM (active); with CYP3A5 (gene 1577) it was 50 µM (active).
`Nc1c(Cl)cc([N+](=O)[O-])cc1Cl`: the AC50 in [1] is 83.3 µM (active); in the test with Caspase-3 (Homo sapiens), 17.3 µM (active); in test [3] it was 13 µM (active); in test [4] it was 50 µM (active); in test [5] it was 11.8 µM (active); in test [6], 85 µM (active). Also, the AC50 with CYP2C8 (gene 1558) is 78.4 µM (active); with CYP2E1 (gene 1571), 40.4 µM (active); with CYP4A11 (gene 1579), 67.4 µM (active); in [7] it was 11.5 µM (active); in [8], 35.1 µM (active); in test [10] it was 31.8 µM (active). For the same compound, the AC50 in [11] is 50 µM (active); in [12], 84.2 µM (active); with CYP3A5 (gene 1577), 27.5 µM (active); in test [13], 41.8 µM (active); in test [14] it was 74.2 µM (active). For the same compound, the compound was classed as inactive in [2] and in [9].
Take `Cc1cc(C2CC2)nc(Nc2ccccc2)n1`: the outcome (in test [1]; with Caspase-3 (Homo sapiens); in test [2]; in [4]; in [6]; with CYP2C8 (gene 1558)) was inactive. The result (in the test with CYP2E1 (gene 1571); with CYP4A11 (gene 1579); in test [7]; in [8]; in [9]; in test [10]) was inactive. Also, the call (in test [11]; in test [12]; in the test with CYP3A5 (gene 1577); in test [14]) was inactive. Also, the AC50 was 91.5 µM (active) in [3] and 18 µM (active) in test [5].
